# In PMC7819943, “Rice protein-binding microarrays: a tool to detect cis-acting elements near promoter regions in rice”:
# Over roughly 68,000 sequences, “fluorescence intensity (a.u.)” has its median near 9,100; the highest 2% begin near 16,000. The entries come from a sample that favours the highest values as a whole.
# Molecular target: OsWRKY34 (Oryza sativa, UniProt Q0JBA9 1-250)
# Assay: protein-binding microarray (RPBM); PBS, 2% BSA, 51.3 ng/ul salmon testes DNA, 50 uM zinc acetate, 200 nM TF, 25 C, 1 h; high values mean tight binding
# Details: protein: recombinant; tags: N-terminal polyhistidine and DsRed monomer fusion (pET32a); label: CyDye5-dUTP incorporated in the synthesized complementary strand; 3' TTTTT single-stranded linker to array surface; dsDNA, one strand shown
# In short: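 In PBS with 2% BSA, salmon testes DNA and 50 µM zinc acetate, 200 nM protein was incubated on a custom Agilent array at 25 °C for 1 h and then washed off. The array had been made double-stranded by primer extension with Cy5-dUTP and blocked with 2% BSA. The proteins were transcription factors fused N-terminally to polyhistidine and DsRed, expressed in E. coli BL21-CodonPlus and purified on Ni–NTA. The binding signal is per-feature fluorescence intensity (arbitrary units) from an Axon 4000B scanner.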
# Sequence of OsWRKY34 (Q0JBA9 entry or part of it): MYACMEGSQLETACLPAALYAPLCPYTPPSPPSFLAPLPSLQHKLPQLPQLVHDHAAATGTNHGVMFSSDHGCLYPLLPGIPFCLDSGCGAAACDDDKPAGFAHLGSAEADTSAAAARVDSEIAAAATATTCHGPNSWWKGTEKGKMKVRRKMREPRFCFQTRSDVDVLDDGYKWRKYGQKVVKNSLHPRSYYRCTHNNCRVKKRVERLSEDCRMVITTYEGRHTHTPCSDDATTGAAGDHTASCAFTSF
row,Sequence,binding signal
1,ACTCCCTCCGTATTTTAATATATGACGCCGTTGACTTATTCGGAGTCACCTAGTGCAG,13800 fluorescence intensity (a.u.)
2,CTCCGTCGCCACTCACACCCATGGCCTTGACCGCTACTAGCGGAGTCACCTAGTGCAG,9550 fluorescence intensity (a.u.)
3,TTCTTTCTTTTTTGGCGGGGACTACTCTTTACTTGAACCTCGGAGTCACCTAGTGCAG,12400 fluorescence intensity (a.u.)
4,CCTTTTGTTTTTGGGGCTTGTAGTTTTTGGAAATTTGGGGCGGAGTCACCTAGTGCAG,18300 fluorescence intensity (a.u.)
5,CTCGACCACACATATATGTTCGATACATTCCATATCTTCCCGGAGTCACCTAGTGCAG,10700 fluorescence intensity (a.u.)
6,GTCATCTTTGTTTGAGTCGGTTTTTAATTTTGTTTGCTTTCGGAGTCACCTAGTGCAG,17700 fluorescence intensity (a.u.)
7,GACTGGGCCGTTGACCAGACGTGTACCCCACCGGCCAGTCCGGAGTCACCTAGTGCAG,9290 fluorescence intensity (a.u.)
8,GTTCATTTTCATGTTATTTTTCATGTAACTACATTATTATCGGAGTCACCTAGTGCAG,8990 fluorescence intensity (a.u.)
9,TCTTTTTTTTTTTCATTATTGTTTGAATATTGATTTCACACGGAGTCACCTAGTGCAG,8780 fluorescence intensity (a.u.)
10,CGCTGCTTCTGATCATCTCCCGTTCTTGCATTCTTCTTCTCGGAGTCACCTAGTGCAG,19400 fluorescence intensity (a.u.)
11,TGTGGGTGGGGTTATTTTTTCTTCGTTTTCCTATTTACGACGGAGTCACCTAGTGCAG,15700 fluorescence intensity (a.u.)
12,AGATATACCGTTGTTGCATTTCACCTTAAAATATTTCCAACGGAGTCACCTAGTGCAG,8550 fluorescence intensity (a.u.)
13,TTTTGTGGTATTTTAAACATGGTTTATATTTCTTATATTTCGGAGTCACCTAGTGCAG,9830 fluorescence intensity (a.u.)
14,CTCGGCCAAAAAGAGATATCCCTTTCGCGCTCATCTTATCCGGAGTCACCTAGTGCAG,9980 fluorescence intensity (a.u.)
15,ACCCAAAGCCACCCGCAACAACCGACGACGACGACGACCGCGGAGTCACCTAGTGCAG,18200 fluorescence intensity (a.u.)
16,CACCGCCATCTTCCTCTTCTTCTTCGTCGTCGTGGTTGGCCGGAGTCACCTAGTGCAG,11100 fluorescence intensity (a.u.)
17,CGGCGGTGGTCTCCGCCGTTGGATCTGGGCGTTGACTTGTCGGAGTCACCTAGTGCAG,9160 fluorescence intensity (a.u.)
18,GGCGGCATCTCGCTCTACCGCGGGTGGGGCTTCGACTCCGCGGAGTCACCTAGTGCAG,12100 fluorescence intensity (a.u.)
19,GGGTGGCGTCCTGTTGTCATCTTTTATCCCTCTTGAATTCCGGAGTCACCTAGTGCAG,21500 fluorescence intensity (a.u.)
20,ACGAACCTAAGCACTTCCAAATCAAATCAATCAAAGCTCTCGGAGTCACCTAGTGCAG,56100 fluorescence intensity (a.u.)
21,TAAATATTTGACACCGTTGACTTTTTACACATATTTGACCCGGAGTCACCTAGTGCAG,35100 fluorescence intensity (a.u.)
22,ATCGTTATCTATTGCCGTATGTTATTTCGTTGTTCCGTCTCGGAGTCACCTAGTGCAG,8920 fluorescence intensity (a.u.)

row,Sequence,binding signal
1,ACGGGGACAGGGAGAGGAGCGGGGATTTTGTGGCGGGAGACGGAGTCACCTAGTGCAG,9460 fluorescence intensity (a.u.)
2,ATATTTCCTGTTTGCTCTGTGTTTTCTTCCACCTTCCATTCGGAGTCACCTAGTGCAG,9830 fluorescence intensity (a.u.)
3,ACGTTATTTATTGTTTTAGGTTCAATCTACGAGTTTCTTTCGGAGTCACCTAGTGCAG,10700 fluorescence intensity (a.u.)
4,CACTTCTTTTCTCTATGGCGGCATCTGAATCTATGTGGATCGGAGTCACCTAGTGCAG,9450 fluorescence intensity (a.u.)
5,ATATCTCATACTATCTCTCTTCCGTCGTTCCGTGTTGGCCCGGAGTCACCTAGTGCAG,10900 fluorescence intensity (a.u.)
6,AGTTGTCCTGCTTTTTTGCTTTCCTAATCTGTTTCCATTTCGGAGTCACCTAGTGCAG,13300 fluorescence intensity (a.u.)
7,TTACCGATGCGACCTGTCCCTGTCACTCCCGCCTCGGTAACGGAGTCACCTAGTGCAG,9060 fluorescence intensity (a.u.)
8,TATCTTATCAGGTCTCGTCTTCTTTAATCCAACCCTTGTTCGGAGTCACCTAGTGCAG,8680 fluorescence intensity (a.u.)
9,ATCCTAAAATGTTTGACACCATTGACTTTTTTAAAAATGTCGGAGTCACCTAGTGCAG,8790 fluorescence intensity (a.u.)
10,GGAGGTGGGAGTGGGCAGTGGCTCGGCTCGTCGTCCTGGGCGGAGTCACCTAGTGCAG,8780 fluorescence intensity (a.u.)
11,ATAAGACGAACGGTTAAAAATGTGCCAAAAAGTCAACGGCCGGAGTCACCTAGTGCAG,9640 fluorescence intensity (a.u.)
12,CTCCGTTATCGTTTGACTTTCTTTTCATTAATATTTTAAACGGAGTCACCTAGTGCAG,15600 fluorescence intensity (a.u.)
13,GTGTAGATTGATTGGTTCTTGGTGGTGGTGGTGGTGGATCCGGAGTCACCTAGTGCAG,22200 fluorescence intensity (a.u.)
14,TAGCATGACCTTTCACCCATACATATGAGCTACTTCTCTTCGGAGTCACCTAGTGCAG,9280 fluorescence intensity (a.u.)
15,TTAAACTGTATACCGTCGCTCGCGTCGCGCGCCGTTGACGCGGAGTCACCTAGTGCAG,9730 fluorescence intensity (a.u.)
16,CGTGCCGCCGCCGCCGCCGCCATCCTCCGGCAACAACGGCCGGAGTCACCTAGTGCAG,9650 fluorescence intensity (a.u.)
17,CTCTCTAACTGCAGATTTCCCTCCCCTTTCAACGCGCGCGCGGAGTCACCTAGTGCAG,8110 fluorescence intensity (a.u.)
18,CCTTCACCTGGTAATCATTTCGATGCATTCATTTCCCTATCGGAGTCACCTAGTGCAG,8470 fluorescence intensity (a.u.)
19,GCCGAGCCGCGTCCCTTTTTCCCATCGCCCACGCAGCGAGCGGAGTCACCTAGTGCAG,8920 fluorescence intensity (a.u.)
20,TGGCAGGGTTGCATGGTTCTGGAGGGCGGGCTGTTATATTCGGAGTCACCTAGTGCAG,13500 fluorescence intensity (a.u.)
21,CCGGTGGGGTGGGGAATTCGGCGGAGGAAGACGACGACGACGGAGTCACCTAGTGCAG,9250 fluorescence intensity (a.u.)
